Screening data: PubChem BioAssay, University of Kansas High Throughput Screening Laboratory
Only some compounds are listed: those with a hit (about 3.5% of all), similar ones and a draw of the others.
mHTT-CaM PPI inh – inhibitors of human mutant huntingtin-calmodulin interaction | AID 1671202 | inhibition, % at 15 µM | 190,000 tested, 3.6% active | AlphaScreen His-mHTT/GST-CaM binding, luminescence | P42858;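 note: 0% = both proteins with DMSO and 100% = one protein alone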
Pf apPOL inh – Pf-apPOL DNA polymerase inhibition; Recombinant Pf-apPOL, molecular beacon fluorescence, 1.5 h; inhibition, % at 10 µM; 210,000 tested, 0.25% active
* marks the source's active call; other numbers are inactive results; x = not tested or not shown; ! = not confirmed by another sample. Cut-off read from the data, not from the text of the source: active = inhibition above about 50%; inactive = the rest.

SMILES	mHTT-CaM PPI inh	Pf apPOL inh
Cc1ccc(NC(=O)c2cccnc2-c2ccsc2)c(C)c1	0.9	1.4
CCOc1ccc(C(C)NC(=O)c2ccnc3c(NC(C)=O)cccc23)cc1 (configuration not stated)	4.1	1.6
COc1ccc(C2CC(c3ccc(C)cc3)Nc3nnnn32)cc1OC (configuration not stated)	10.9	-0.5
COc1ccc(N2CC(C(=O)Nc3ccc(F)cc3)CC2=O)cc1 (configuration not stated)	-3.8	0.7
COc1cccc(Oc2c(C)oc3c4c(ccc3c2=O)OCN(Cc2ccccn2)C4)c1	100.3*	-88.4
COc1ccc(C(=O)NCC2Cc3cc(F)cc(F)c3O2)cc1OC (configuration not stated)	2.8	1.3
COc1cccc(C2CC(c3ccc(Br)cc3)=NN2C(=O)c2ccncc2)c1OC (configuration not stated)	61.0*	-4.8
Cc1c(Cl)cccc1NC(=O)Cn1c(=O)oc2ccccc21	-2.0	-2.0
COc1cc(/C=C/c2nc3ccccc3c(=O)n2-c2ccccc2[N+](=O)[O-])ccc1O	50.2*	5.3
O=C(Cc1nnc(-c2cccc(Br)c2)o1)NCc1ccc(F)cc1Cl	-7.6	-1.4
Cn1c(Sc2nc3ccc([N+](=O)[O-])cc3s2)nnc1-c1ccc(Cl)cc1Cl	-6.6	3.0
CCOc1ccc(C(=O)Nc2ccccc2N2CCOCC2)cc1Br	-10.1	-5.5
O=C(Nc1ccccc1[N+](=O)[O-])c1cc(S(=O)(=O)NC2CCCCC2)c(Cl)cc1Cl	57.5*	-3.8
CC1CCCN(C(=O)c2ccc(Cl)cc2[N+](=O)[O-])C1 (configuration not stated)	2.7	80.4*
CN(C)c1ccc(C(=O)Nc2ccc(O)c3c(=O)cc(-c4ccccc4Cl)oc23)cc1	54.1*	1.9
Nc1ccc(Cc2ccc(N)c(O)c2)cc1O	86.7*	59.5*
COc1cccc(CNC(=O)C2CCCN(S(=O)(=O)N3CCC(C)CC3)C2)c1 (configuration not stated)	-8.0	-13.4
Cc1ccccc1C1CC(c2ccc(Br)cc2)Nc2nc(N)nn21 (configuration not stated)	71.3*	0.1
CC(C)NC(=O)C1CCCN(c2nc3ncn(CC(=O)NC4CCCC4)c(=O)c3s2)C1 (configuration not stated)	-1.9	-0.2
Cc1cc(-c2nc(-c3ccnn3S(=O)(=O)c3cccc(C(F)(F)F)c3)cs2)no1	x	2.8
CC(=O)c1ccc(S(=O)(=O)N2CCCC(C)(C(=O)NCc3ccc(F)cc3)C2)cc1 (configuration not stated)	6.3	1.7
O=C(Nc1ccc2nc(-c3ccco3)c(-c3ccco3)nc2c1)NC1CC1	99.4*	-2.1
O=C(CCc1conc1-c1ccc(F)cc1)N1CCN(c2ccccc2)CC1	27.0	-5.0
Cn1cc(C(=O)N2CCN(c3ccccn3)CC2)c2cccnc21	-10.5	-0.2
CCOc1ccc(/C=C2\N=C(c3ccc(OC)cc3Br)OC2=O)cc1	2.0	-2.2
SMILES	mHTT-CaM PPI inh	Pf apPOL inh
CC(=NNc1nc(C(C)(C)C)cs1)c1ccc(Cl)c(Cl)c1	x	-9.9
COc1ccc(Cl)cc1Nc1nc(-c2ccccn2)cs1	56.0*	-0.3
O=C1CCC(OCc2ccccc2)CCN1CC[C@@H](Sc1ccccc1)c1ccccc1 (some centres not stated)	79.7*	1.6
COc1cc(/C=C2\C(=O)NN(c3ccccc3)C2=O)cc(Cl)c1OC	28.0	-0.6
NC(COc1ccc(-c2nnco2)cc1)=NOC(=O)c1cccc(C(F)(F)F)c1	x	1.8
COc1ccc(C2=NN3C(C2)c2cc(Br)ccc2OC32C(=O)Nc3ccccc32)cc1 (configuration not stated)	100.0*	-3.0
COc1ccccc1OCC(=O)NCC(c1ccsc1)N1CCCCCC1 (configuration not stated)	-11.1	-3.6
CCOc1ccccc1C1CC(c2ccc(Cl)c(Cl)c2)Nc2nc(N)nn21 (configuration not stated)	100.0*	-2.8
O=[N+]([O-])c1ccc2nc(-c3ccc(O)cc3)[nH]c2c1	24.0	2.4
Cc1cccc2c(C(N)=O)c3c(nc12)CCC3	3.8	15.5
Cc1nc2ccccc2c(=O)n1Cc1cccnc1	-0.2	-2.9
CCCc1cc(=O)n2[nH]c(Cc3ccccc3)c(-c3ccccc3OC)c2n1	0.1	1.9
O=C(c1cccs1)N1N=C(c2ccccc2)CC1c1ccccc1[N+](=O)[O-] (configuration not stated)	33.0	-5.1
Cc1ccc(C(=O)Nc2ccc(N3CCCC3)cc2)cc1Cl	99.7*	-3.2
CC(C)Oc1ccc(CNC(=O)c2ccc(N3CCNC(c4ccccc4)C3)nc2)cc1 (configuration not stated)	24.3	-1.5
Nc1cc(N)nc(SCC(=O)Nc2ccc(S(N)(=O)=O)cc2)n1	23.4	5.9
CCOC(=O)COc1ccc2c(c1)OC(=CC=Cc1ccccc1)C2=O	10.7	-2.3
CCCn1cc(C2=CCN(C(=O)Nc3ccc4c(c3)OCCO4)CC2)c2cccnc21	59.3*	-4.2
O=[N+]([O-])c1cccc(C2Nc3c(cccc3C(F)(F)F)C3C=CCC32)c1 (configuration not stated)	58.0*	1.1
CCOc1ccc(OCCNC(=O)c2cccs2)cc1	-18.0	-8.7
